The supplement of paper PMC3545927
Some of the results follow. The true hit rate is not given.

Molecular target: furin, P09958
Assay: furin cleavage Z-score vs untreated control; higher = more cleavage, active = 3.5 or more, inactive = 1 or less, 8 variable residues between constant flanks
In short: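 Abundance of DNA freed from bead-bound 8-mer peptide–cDNA fusions by purified furin was measured as sequencing read counts after PCR adapter tagging. Cutting ran 7.5, 15 or 30 min in 0.01 ml of 50 mM HEPES pH 7.5 with CaCl2 and NaCl at 1:10 enzyme:substrate. The cleavage Z-score expresses these log counts against furin-free reactions after lowess adjustment and median absolute deviation scaling.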

furin, P09958, sequence (P09958 whole entry): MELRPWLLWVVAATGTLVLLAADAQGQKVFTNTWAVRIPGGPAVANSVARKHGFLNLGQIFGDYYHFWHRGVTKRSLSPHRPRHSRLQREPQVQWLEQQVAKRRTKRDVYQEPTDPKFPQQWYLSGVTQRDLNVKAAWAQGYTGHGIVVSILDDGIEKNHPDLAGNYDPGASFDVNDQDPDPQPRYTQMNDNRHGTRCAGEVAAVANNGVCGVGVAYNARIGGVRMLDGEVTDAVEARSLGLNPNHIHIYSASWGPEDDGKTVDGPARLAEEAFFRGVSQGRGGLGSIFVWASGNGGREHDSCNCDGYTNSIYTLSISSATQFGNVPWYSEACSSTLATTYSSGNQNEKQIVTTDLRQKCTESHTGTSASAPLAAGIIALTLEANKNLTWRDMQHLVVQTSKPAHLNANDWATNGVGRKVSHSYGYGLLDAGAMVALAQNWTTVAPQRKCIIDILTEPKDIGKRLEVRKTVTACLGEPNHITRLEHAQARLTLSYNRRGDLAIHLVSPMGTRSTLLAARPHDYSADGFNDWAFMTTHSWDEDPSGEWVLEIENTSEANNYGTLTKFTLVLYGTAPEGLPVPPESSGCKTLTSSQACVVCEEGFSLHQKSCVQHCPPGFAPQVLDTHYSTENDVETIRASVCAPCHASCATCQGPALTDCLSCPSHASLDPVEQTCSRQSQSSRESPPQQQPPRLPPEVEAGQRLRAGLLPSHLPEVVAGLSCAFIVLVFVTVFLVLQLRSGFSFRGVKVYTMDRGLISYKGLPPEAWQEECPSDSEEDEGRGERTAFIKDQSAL

Sequence: CASTLPGNPAAGNASASA [HC1050]
- furin cleavage Z-score (7.5 min): -1.13 (inactive)
- furin cleavage Z-score (15 min): 0.099 (inactive)
- furin cleavage Z-score (30 min): -1.54 (inactive)

Sequence: CARSRRCTCFAGNASASA [FS-2187]
- furin cleavage Z-score (7.5 min): -0.747 (inactive)
- furin cleavage Z-score (15 min): -0.988 (inactive)
- furin cleavage Z-score (30 min): -0.963 (inactive)

Sequence: CARSRRWKVKAGNASASA [FS-3211]
- furin cleavage Z-score (7.5 min): 1.85
- furin cleavage Z-score (15 min): -0.535 (inactive)
- furin cleavage Z-score (30 min): 0.212 (inactive)

Sequence: CARSRRKLMVAGNASASA [FS-2817]
- furin cleavage Z-score (7.5 min): -1.98 (inactive)
- furin cleavage Z-score (15 min): -0.17 (inactive)
- furin cleavage Z-score (30 min): -0.107 (inactive)

Sequence: CARSRRNVVMAGNASASA [FS-2382]
- furin cleavage Z-score (7.5 min): 5.51 (active)
- furin cleavage Z-score (15 min): 8.6 (active)
- furin cleavage Z-score (30 min): 7.9 (active)

Sequence: CARSRRAQPPAGNASASA [FS-2814]
- furin cleavage Z-score (7.5 min): 3.03
- furin cleavage Z-score (15 min): 4.42 (active)
- furin cleavage Z-score (30 min): 4.27 (active)

Sequence: CARSRRALPPAGNASASA [FS-2239]
- furin cleavage Z-score (7.5 min): 7.76 (active)
- furin cleavage Z-score (15 min): 7.46 (active)
- furin cleavage Z-score (30 min): 7.12 (active)

Sequence: CARSRRCLRDAGNASASA [FS-2607]
- furin cleavage Z-score (7.5 min): 4.81 (active)
- furin cleavage Z-score (15 min): 5.74 (active)
- furin cleavage Z-score (30 min): 5.33 (active)

Sequence: CASTPCSYHLAGNASASA [HC2529]
- furin cleavage Z-score (7.5 min): 0.0863 (inactive)
- furin cleavage Z-score (15 min): 1
- furin cleavage Z-score (30 min): 1.34

Sequence: CAEVVTSFWVAGNASASA [HC2207]
- furin cleavage Z-score (7.5 min): -0.594 (inactive)
- furin cleavage Z-score (15 min): 1.74
- furin cleavage Z-score (30 min): -0.243 (inactive)

Sequence: CASIPCSAHLAGNASASA [HC2484]
- furin cleavage Z-score (7.5 min): 0.328 (inactive)
- furin cleavage Z-score (15 min): 0.418 (inactive)
- furin cleavage Z-score (30 min): 0.274 (inactive)

Sequence: CAVVCCAMSYAGNASASA [HC101]
- furin cleavage Z-score (7.5 min): 1.72
- furin cleavage Z-score (15 min): 0.536 (inactive)
- furin cleavage Z-score (30 min): 0.579 (inactive)

Sequence: CASVPAEILRAGNASASA [HC1295]
- furin cleavage Z-score (7.5 min): 0.956 (inactive)
- furin cleavage Z-score (15 min): 1.63
- furin cleavage Z-score (30 min): 1.9

Sequence: CAYDAGCAWYAGNASASA [HC921]
- furin cleavage Z-score (7.5 min): 1.18
- furin cleavage Z-score (15 min): 0.654 (inactive)
- furin cleavage Z-score (30 min): 0.883 (inactive)

Sequence: CALVSFLVFFAGNASASA [HC543]
- furin cleavage Z-score (7.5 min): -1.85 (inactive)
- furin cleavage Z-score (15 min): -1.89 (inactive)
- furin cleavage Z-score (30 min): -0.773 (inactive)

Sequence: CARSRNLGKVAGNASASA [HC218]
- furin cleavage Z-score (7.5 min): 1.83
- furin cleavage Z-score (15 min): 3.1
- furin cleavage Z-score (30 min): 0.167 (inactive)

Sequence: CARSRRRRRPAGNASASA [FS-1407]
- furin cleavage Z-score (7.5 min): 4.05 (active)
- furin cleavage Z-score (15 min): 4.27 (active)
- furin cleavage Z-score (30 min): 4.75 (active)

Sequence: CARSRRTICVAGNASASA [FS-3239]
- furin cleavage Z-score (7.5 min): 3.04
- furin cleavage Z-score (15 min): 0.821 (inactive)
- furin cleavage Z-score (30 min): 3.9 (active)

Sequence: CARSRKIAESAGNASASA [FS-2526]
- furin cleavage Z-score (7.5 min): -1.24 (inactive)
- furin cleavage Z-score (15 min): -0.08 (inactive)
- furin cleavage Z-score (30 min): -0.238 (inactive)

Sequence: CAPPSRRRRPAGNASASA [FS-1052]
- furin cleavage Z-score (7.5 min): 0.863 (inactive)
- furin cleavage Z-score (15 min): 0.662 (inactive)
- furin cleavage Z-score (30 min): 0.635 (inactive)

Sequence: CARSRKAVDWAGNASASA [FS-2238]
- furin cleavage Z-score (7.5 min): -0.617 (inactive)
- furin cleavage Z-score (15 min): 2.48
- furin cleavage Z-score (30 min): 2.21

Sequence: CASQGRRRRPAGNASASA [FS-194]
- furin cleavage Z-score (7.5 min): -0.188 (inactive)
- furin cleavage Z-score (15 min): 0.828 (inactive)
- furin cleavage Z-score (30 min): 0.793 (inactive)

Sequence: CARSRRTWELAGNASASA [FS-3265]
- furin cleavage Z-score (7.5 min): -1.05 (inactive)
- furin cleavage Z-score (15 min): 3.1
- furin cleavage Z-score (30 min): 1.34

Sequence: CARSRRAATSAGNASASA [FS-3092]
- furin cleavage Z-score (7.5 min): 10.1 (active)
- furin cleavage Z-score (15 min): 11.9 (active)
- furin cleavage Z-score (30 min): 9.59 (active)

Sequence: CARSFRSVTSAGNASASA [FS-3234]
- furin cleavage Z-score (7.5 min): -0.371 (inactive)
- furin cleavage Z-score (15 min): 0.166 (inactive)
- furin cleavage Z-score (30 min): 0.853 (inactive)

Sequence: CARSRRAVSVAGNASASA [FS-2815]
- furin cleavage Z-score (7.5 min): 4.34 (active)
- furin cleavage Z-score (15 min): 4.32 (active)
- furin cleavage Z-score (30 min): 4.26 (active)

Sequence: CARSNRDVFVAGNASASA [FS-1975]
- furin cleavage Z-score (7.5 min): 1.39
- furin cleavage Z-score (15 min): 1.28
- furin cleavage Z-score (30 min): 0.58 (inactive)
